Hits are enriched below; roughly 2.1% of the tested compounds scored in any of these assays.
TPT1 inh – Candida albicans TPT1 enzyme inhibitors, primary screen, biochemical, fluorescence polarization; inhibition, % at 5 µM; hit rate 0.81% among 300,000; recombinant caTPT1, FP RNA substrate dephosphorylation;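 active means inhibition above the mean of all tested compounds plus 3 SD, set per screening campaign, cut at about 24% in these data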;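 further: plate controls were DMSO alone for no effect and ferristatin control at 100 nM for full effect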
HNF4A DNA FP – change in binding of human HNF4A to DNA, primary screen, biochemical, fluorescence polarization, FITC-DNA | activity change, % at 10 µM | hit rate 0.3% among 360,000 | 1 h | Hepatocyte nuclear factor 4-alpha (Homo sapiens), P41235; in the data active means activity change above about 30%, passing the limit was not always enough
Rpn11 block – Rpn11 (PSMD14) deubiquitinase inhibitors, primary screen, biochemical, fluorescence polarization, uHTS; human 26S proteasome, Ub4-pepOG fluorescence polarization; 20S core pre-blocked with epoxomicin; inhibition, % at 20 µM; hit rate 0.59% among 360,000; AID 588493, 2011;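 active means inhibition at 20 µM, scaled to each plate's controls, above about 33%, limit read from the data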
Target sequence (O00487 whole entry, looked up): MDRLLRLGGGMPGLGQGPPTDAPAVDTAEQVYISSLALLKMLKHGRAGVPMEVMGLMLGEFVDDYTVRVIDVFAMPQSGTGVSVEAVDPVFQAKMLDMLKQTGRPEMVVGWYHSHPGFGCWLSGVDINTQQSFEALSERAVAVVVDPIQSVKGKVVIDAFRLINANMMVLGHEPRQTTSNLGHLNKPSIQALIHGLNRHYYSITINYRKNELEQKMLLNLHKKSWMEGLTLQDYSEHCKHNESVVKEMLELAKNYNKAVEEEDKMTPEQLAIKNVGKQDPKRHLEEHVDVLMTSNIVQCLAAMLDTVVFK
Myeloid diff 2 – induction of myeloid progenitor differentiation, primary screen, cell-based, flow cytometry, MLPCN library; ER-HoxA9 myeloid progenitors, lysozyme-GFP differentiation; calls only at 10 µM; hit rate 1% among 360,000;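 active means normalized GFP-positive differentiation at or above the plate's own cutoff, the solvent-only control mean plus 3 SD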;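 further: cells exposed to compound for four days before flow analysis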
Myeloid diff CP1 – inducers of myeloid progenitor differentiation, confirmation, cell-based, GFP/Mac1 flow cytometry, cherry pick 01; shares compounds with Myeloid diff 2; ER-HoxA9 myeloid progenitors, GFP/Mac1 double-positive flow; calls only; hit rate 2% among 2,300; AID 651706, 2012;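 active means share of green or green-and-red cells above 9 and 9% in run 1 or 4 and 3% in run 2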
GFP autofluor – counter-screen for myeloid differentiation promoters: compound fluorescence; shares compounds with Myeloid diff 2; ER-HoxA9 myeloid progenitors, no estrogen, GFP autofluorescence flow cytometry; vehicle wells 0%, positive control 100%; fluorescence response, % (test concentration not listed); hit rate 7.4% among 2,300; AID 651707;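 active means over 5% cells positive for green fluorescent reporter, or over 2% positive for both it and APC stain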;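 further: range taken on the double positive population between DMSO and positive control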
* = called active by the depositor; i = inactive; . = no result given; + = active, no number.

SMILES | TPT1 inh | HNF4A DNA FP | Rpn11 block | Myeloid diff 2 | Myeloid diff CP1 | GFP autofluor
COc1ccc(NC(=S)N2CCC3CC2c2c(Cl)cccc23)c(OC)c1 (stereo not given) | . | -3 | 4 | + | + | 0
Cc1ccc2nc(/C(C#N)=C\c3cc(C)n(-c4cccc([N+](=O)[O-])c4)c3C)[nH]c2c1 | 3 | 1 | -6 | i | . | .
O=C(CN1C(=O)S/C(=C\C=C\c2ccccc2)C1=O)Nc1ccccc1C(=O)O | 1 | -3 | 3 | i | . | .
Cc1cc(C)c(NC(=O)C2CCCN(S(=O)(=O)c3c(C)noc3/C=C/N(C)C)C2)c(C)c1 (stereo not given) | 13 | 1 | -3 | i | . | .
O=C1C(c2ccc(F)cc2)N(Cc2ccc3c(c2)OCO3)C(=O)CN1C1CCCCCC1 (stereo not given) | -3 | 5 | -10 | i | . | .
NS(=O)(=O)c1ccc(NC(=S)NCc2ccccc2Cl)cc1 | 0 | -2 | 3 | i | i | 1
O=C(c1ccccc1F)N(NC(=O)C(O)(c1ccccc1)c1ccccc1)c1ccccc1 | -4 | 0 | -9 | i | . | .
O=C(NCc1ccccc1)C1C(c2ccc3c(c2)OCO3)=Nc2ccccc2N1C(=O)c1ccco1 (stereo not given) | . | 2 | . | i | i | 0
Cc1ccc(NC(=O)CSCC(=O)NCc2cccc(C(F)(F)F)c2)cc1 | 0 | 0 | 4 | + | i | 0
Cn1cccc1CC(=O)N/N=C\c1c2ccccc2cc2ccccc12 | -7 | 9 | 11 | i | . | .
COc1cccc(-n2cc(CN(C)Cc3nc(Cc4cccc(F)c4)no3)cn2)c1 | 0 | 4 | 3 | i | i | 0
CC(C)=NNc1nc2c(c(=O)n(C)c(=O)n2C)n1CCc1ccccc1 | -1 | -1 | -6 | i | . | .
CCOC(=O)C1C2C=CC3(CN(c4ccccc4CC)C(=O)C13)O2 (stereo not given) | -5 | 0 | 1 | i | . | .
O=C1c2ccccc2NC(c2ccc(F)cc2)N1Cc1ccco1 (stereo not given) | 0 | 0 | 4 | i | i | 0
O=C(Oc1ccnc2cc(Cl)ccc12)N1CCOCC1 | -4 | -2 | 1 | i | i | 0
CC(C)n1cc(CN2CCC(Oc3ccc(C(=O)N4CCCC4)cc3)CC2)cn1 | 1 | -3 | -7 | i | . | .
COc1ccc(C)cc1N1CC(C(=O)Nc2cccc(C(=O)NC3CC3)c2)CC1=O (stereo not given) | . | 5 | -5 | i | . | .
O=C(NCCc1c[nH]c2ccccc12)/C(=C\c1cccnc1)NC(=O)c1ccccc1Br | 0 | 2 | -2 | + | i | 0
OC(CNc1ccccc1)COc1ccc(OCC(O)CNc2ccccc2)cc1 (stereo not given) | -2 | 1 | 6 | + | i | 1
COc1ccccc1CNC(=O)C1CCCN(S(=O)(=O)c2ccc3c(c2)C(C)(C)C(=O)N3C)C1 (stereo not given) | -3 | 4 | 7 | i | i | 0
CCOC(=O)c1c(NC(=O)c2ccccc2N(C)S(=O)(=O)c2ccccc2)sc2c1CCCC2 | -1 | 1 | -3 | . | . | .
O=C(Cc1cc(C(F)(F)F)cc(C(F)(F)F)c1)Nc1c(-c2ccccc2)[nH][nH]c1=O | . | -2 | . | i | . | .
O=[N+]([O-])c1ccc(NN=Cc2cccc([N+](=O)[O-])c2)cc1 | . | 4 | 14 | i | . | .
COc1ccc2c(c1)C(CC(C)=O)N(c1ccc(-c3cccs3)cc1)C(c1ccsc1)=C2 (stereo not given) | . | 6 | . | + | i | 0
Cc1ccc(N/C(N)=N/c2nc3c(c(=O)[nH]2)CCCC3)c(C)c1 | -3 | 4 | -7 | + | i | 1
SMILES | TPT1 inh | HNF4A DNA FP | Rpn11 block | Myeloid diff 2 | Myeloid diff CP1 | GFP autofluor
COCCNC(=O)C1(C)CCCN(C(=O)c2cc(C)on2)C1 (stereo not given) | . | -2 | 2 | i | . | .
CCn1c(-c2ccccc2Cl)nn(CC(=O)Nc2cc(Cl)ccc2Cl)c1=S | 2 | -1 | -1 | i | i | 0
CC(=O)Nc1ccc(CC(=O)NCCC(c2ccccc2)c2ccccc2)cc1 | 1 | -1 | 1 | + | i | 0
OCC[C@@H]1C[C@H](O)[C@@H](O)[C@]2(OCc3ccc4ccccc4c32)O1 | . | -3 | -2 | i | . | .
Clc1ccccc1/C=C/C=N/Nc1nc(N2CCOCC2)nc(N2CCOCC2)n1 | -1 | -15 | 9 | i | . | .
c1ccc(CNc2nc(-c3cccnc3)nc3ccccc23)cc1 | . | 4 | -9 | i | . | .
O=C(Cc1ccccc1)Nc1cc(C(=O)c2ccccc2)ccc1N1CCOCC1 | -2 | 2 | -6 | i | . | .
CCCCCCCC(=O)NNC(=O)c1ccc(F)cc1 | -2 | 0 | -9 | i | i | 1
N#Cc1nn(-c2ccccc2)nc1N1CCCCC1 | 0 | 2 | 5 | + | i | 0
O=C1c2cccnc2C(Nc2ccccc2)N1Cc1ccco1 (stereo not given) | 1 | 6 | -15 | i | i | 0
COC(=O)c1cc2oc3ccccc3c2n1CC(=O)N1CCCc2ccccc21 | 1 | -6 | 2 | + | i | 0
Nc1cccn2c(-c3ccc(Cl)cc3)cnc12 | 20 | 17 | 31 | + | i | 0
CC(C)C[C@H](NC(=O)C1CC(=O)N(c2ccc3c(c2)OCCO3)C1)C(=O)N1CCCCC1 (stereo not given in full) | 2 | 0 | 2 | i | . | .
O=C(NCCc1c[nH]c2ccccc12)c1ccc([N+](=O)[O-])o1 | . | 7 | 7 | + | i | 1
CCN1C(=O)[C@@H]2[C@@H](c3ccc(-c4cccc(Cl)c4)c(OC)c3)N3CCCC[C@@]3(C(=O)OC)[C@@H]2C1=O | 3 | 3 | 4 | + | i | 0
O=C(c1ccc(S(=O)(=O)N2CCCCC2)cc1)N1CCN(CCN2C(=O)c3cccc4cccc(c34)C2=O)CC1 | -2 | -5 | 1 | + | i | 0
COc1ccc(-c2csc3ncn(-c4ccccc4OC)c(=O)c23)cc1OC | -5 | -5 | 3 | + | i | 0
COC(=O)c1sc2ccccc2c1-n1cccc1C(=O)C(=O)Nc1ccccc1 | -2 | -1 | -4 | i | i | 0
NC(=O)CC(NC(=O)Cc1ccc(Cl)cc1)c1ccc(NC2CCCCC2)c([N+](=O)[O-])c1 (stereo not given) | 1 | 4 | 22 | i | i | 0
C[C@@H]1CN([C@H](C)CO)C(=O)CCCn2nncc2CO[C@H]1CN(C)C(=O)Nc1cccc(Oc2ccccn2)c1 | . | 0 | -3 | i | . | .
C[C@H]1CN([C@@H](C)CO)C(=O)CCCn2nncc2CO[C@H]1CN(C)C(=O)c1ccc2ccn(C)c2c1 | . | 3 | -9 | i | . | .
CCC(C)N=Cc1c(Nc2ccccc2)nc2c(C)cccn2c1=O (stereo not given) | 6 | 1 | -2 | i | . | .
Cc1ccc(NC(=S)N(CCCN2CCCC2)Cc2cccn2Cc2ccc(Cl)cc2)cc1Cl | 3 | -1 | 3 | + | i | 0
O=C(CSc1nc(=O)n(CCCN2CCOCC2)c2c1CCCC2)Nc1ccc(F)cc1F | -2 | -3 | 2 | + | i | 0
Cc1cc(C(=O)C(C)OC(=O)c2ccc(NC(=O)CC#N)cc2)c(C)n1-c1ccc(OC(F)F)cc1 (stereo not given) | . | 8 | 28 | + | i | 18*

High-throughput results deposited in PubChem BioAssay by several laboratories.
